According to PubChem BioAssay AID1445 (SRMLSC, 2008):
The campaign covered roughly 220,000 compounds. About 910 (0.41%) were called active.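 How the source made its calls: active means primary inhibition above the hit cutoff, then over 50% inhibition at one or more dose response concentrations (cut at about 23% in these data, passing the limit was not always enough); inconclusive means conflicting primary data, or primary hits not chosen for dose response; inactive means low primary inhibition, or under 50% at every dose.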 The sample as a whole holds a higher share of actives than the screen did. Potency and affinity values are given separately.

What follows are molecules tested against Aminopeptidase N (Plasmodium falciparum (isolate 3D7)) (UniProt O96935) (assay: P. falciparum M1AAP inhibitors, biochemical, fluorogenic H-Leu-NHMec substrate, 1536-well (AID 1445;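 further: plate controls were DMSO full reaction for no effect and no enzyme background for full effect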)). Settings: recombinant M1AAP, H-Leu-NHMec fluorogenic kinetic assay; at 30 µM, hits give high values unless noted.
Chain of Aminopeptidase N (Plasmodium falciparum (isolate 3D7)) (O96935 whole entry, looked up): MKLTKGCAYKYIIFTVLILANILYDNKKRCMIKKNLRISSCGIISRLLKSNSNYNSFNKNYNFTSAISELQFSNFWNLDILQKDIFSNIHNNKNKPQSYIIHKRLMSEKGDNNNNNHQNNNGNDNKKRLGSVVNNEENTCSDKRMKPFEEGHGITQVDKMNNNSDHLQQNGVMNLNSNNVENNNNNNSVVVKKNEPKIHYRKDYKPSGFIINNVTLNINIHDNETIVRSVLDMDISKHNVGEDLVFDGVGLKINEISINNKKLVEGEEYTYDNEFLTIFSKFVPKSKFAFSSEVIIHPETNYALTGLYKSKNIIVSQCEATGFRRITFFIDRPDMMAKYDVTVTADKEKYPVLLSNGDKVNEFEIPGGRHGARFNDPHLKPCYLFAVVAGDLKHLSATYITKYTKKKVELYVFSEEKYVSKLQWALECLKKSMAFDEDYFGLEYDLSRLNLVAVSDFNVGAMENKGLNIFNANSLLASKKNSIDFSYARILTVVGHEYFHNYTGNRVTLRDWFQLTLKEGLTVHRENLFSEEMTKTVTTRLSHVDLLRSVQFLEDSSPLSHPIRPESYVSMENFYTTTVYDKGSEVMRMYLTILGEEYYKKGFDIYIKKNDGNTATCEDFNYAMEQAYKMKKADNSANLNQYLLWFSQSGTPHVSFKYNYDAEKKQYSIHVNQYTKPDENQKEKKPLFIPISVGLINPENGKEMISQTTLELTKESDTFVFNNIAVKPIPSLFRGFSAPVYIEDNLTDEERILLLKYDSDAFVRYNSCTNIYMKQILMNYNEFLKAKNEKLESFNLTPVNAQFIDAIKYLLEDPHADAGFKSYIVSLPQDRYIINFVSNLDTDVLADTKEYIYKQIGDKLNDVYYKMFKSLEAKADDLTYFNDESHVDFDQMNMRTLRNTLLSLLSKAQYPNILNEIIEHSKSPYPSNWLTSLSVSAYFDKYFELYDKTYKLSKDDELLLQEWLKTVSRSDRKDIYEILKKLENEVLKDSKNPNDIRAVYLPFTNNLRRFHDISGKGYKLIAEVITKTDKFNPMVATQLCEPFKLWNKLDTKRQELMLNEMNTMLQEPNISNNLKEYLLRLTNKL

| SMILES | inhibition |
| --- | --- |
| CCC1=NN2C(=N)/C(=C\c3ccc(SCc4ccco4)o3)C(=O)N=C2S1 | 7.98% (inactive) |
| O=C(CSc1nnc(Nc2ccccc2)s1)NCCN1C(=O)CSC1=O | 0.85% (inactive) |
| CC(=O)Cc1nsc(NC(=O)c2ccc(COc3ccc(C)cc3)o2)n1 | 8.72% (inactive) |
| COc1ccc(OCCSc2nc3ccccc3c(=O)[nH]2)cc1 | 2.2% (inactive) |
| CCOC(=O)c1ccc(NC(=O)CSc2nccn2C)cc1 | 13.7% (inactive) |
| CS(=O)(=O)N1CCC(C(=O)Nc2cccc(Cl)c2)CC1 | -2.4% (inactive) |
| O=C(N/N=C/c1cc(Cl)cc([N+](=O)[O-])c1O)C1CC1 | 29.8% (inactive) |
| CCOC(=O)N1CCN(C(=O)C(=O)NNC(=O)COc2ccc(Cl)c(C)c2)CC1 | 3.22% (inactive) |
| CN1CCN(Cc2c(O)c(Cl)cc3c(-c4ccccc4)cc(=O)oc23)CC1 | 19.7% (inactive) |
| COC(=O)c1ccc(COc2ccc(/C=N/Nc3cccc(C(=O)O)c3)cc2)cc1 | 5.29% (inactive) |
| O=C(CCN1CCN(C(=O)c2ccco2)CC1)Nc1ccc(F)cc1 | 1.29% (inactive) |
| CC(/C=C1\SC(=S)N(C(C(=O)O)C(C)C)C1=O)=C\c1ccccc1 (stereo not drawn) | 14% (inactive) |
| O=S(=O)(Nc1nc2ccccc2[nH]1)c1ccccc1 | 1.84% (inactive) |
| COC(=O)n1c(=O)oc2ccccc21 | 6.55% (inactive) |
| CCOC(=O)c1cc(-c2csc(-c3cccc(Cl)c3)n2)on1 | -3.06% (inactive) |
| COC(=O)c1ccc(S(=O)(=O)N2CCCN(Cc3ccccc3)CC2)n1C | -2.02% (inactive) |
| COc1ccc([N+](=O)[O-])cc1NS(=O)(=O)c1cccc(C(=O)O)c1 | 7.17% (inactive) |
| Nc1ccc2c(c1)nc(Cc1ccccc1)n2CCO | 9.11% (inactive) |
| Cc1sc2ncnc(SCc3ccc(C(=O)O)cc3)c2c1C | 8.46% (inactive) |
| O=C(CSc1nc2c(c(=O)[nH]1)CCCC2)Nc1ccc(Cl)cc1F | -2.08% (inactive) |
| CC(C)COc1ccc(C(=O)OCCN2CCOCC2)cc1 | 0.38% (inactive) |

| SMILES | inhibition |
| --- | --- |
| CC(=O)Nc1cc2c(cc1[N+](=O)[O-])OCCO2 | 6.17% (inactive) |
| O=C(Nc1ccc2nc(-c3ccccn3)[nH]c2c1)C1CCCCC1 | -0.77% (inactive) |
| CCc1c(C)c2cc(Cl)c(O)c(CN3CCCCC3)c2oc1=O | -1.01% (inactive) |
| CC(C)c1ccc(-c2nnc(N)s2)cc1 | -1.69% (inactive) |
| O=C(COc1ccc(Cl)cc1)NNC(=O)c1cccnc1 | 3.11% (inactive) |
| Cc1ccnc(NS(=O)(=O)c2cnc(Cl)c(Br)c2)c1 | 4.88% (inactive) |
| Cc1nc(CNC(=O)c2cc(COc3ccc(F)cc3Cl)on2)cs1 | 3.28% (inactive) |
| COc1ccc(OC)c(C(C)NC(=O)c2ccc(Br)cc2)c1 (stereo not drawn) | 6.29% (inactive) |
| N#CC1=C(N)OC2=C(C(=O)CCC2)[C@]12C(=O)N(CC(N)=O)c1ccccc12 | 9.16% (inactive) |
| Cc1nc(CC(=O)Nc2nc(C(C)(C)C)cs2)cs1 | 13.3% (inactive) |
| COc1cc(OC)c2c(C)cc(=O)oc2c1C(CCN1CCN(c2ccccc2)CC1)c1ccc2c(c1)OCO2 (stereo not drawn) | 1.4% (inactive) |
| Cc1noc(C)c1S(=O)(=O)N1CCCC(C(=O)N2CCN(C3CCCCC3)CC2)C1 (stereo not drawn) | 8.08% (inactive) |
| COc1ccc2cc3cc(C(=O)NCCCN4CCOCC4)oc3nc2c1 | 18.2% (inactive) |
| CCN(CC)S(=O)(=O)c1cccc(C(=O)Nc2cccnc2)c1 | -0.19% (inactive) |
| Oc1ccc(C2C(c3ccccc3)=NN=C(c3ccc(Cl)cc3)N2O)c(O)c1 (stereo not drawn) | 12.1% (inactive) |
| Cc1cc(C2=CC(C)(c3cc(C)oc3C)Nc3nc(C(F)(F)F)nn32)c(C)o1 (stereo not drawn) | 6.98% (inactive) |
| CC(=O)NC(Cc1c[nH]c2ccccc12)C(=O)N/N=C/c1ccccc1 (stereo not drawn) | 2.78% (inactive) |
| O=C1OC(/C(=C\Nc2ccc(F)cc2F)[N+](=O)[O-])c2ccccc21 (stereo not drawn) | 8.86% (inactive) |
| Cc1ccc(S(=O)(=O)C2CS(=O)(=O)CC2O)cc1 (stereo not drawn) | -0.11% (inactive) |
| CCCOc1nc2c(c(=O)n(C)c(=O)n2C)n1CCC | 24.2% (active) |
| CC(=O)Cc1nsc(NC(=O)c2ccc(COc3ccccc3)o2)n1 | 26.3% (active) |

| SMILES | inhibition |
| --- | --- |
| CCCCCCOc1ccc(C(CC(=O)O)C(N)=O)cc1 (stereo not drawn) | -7.78% (inactive) |
| O=C(CCC1CC(=O)Nc2ccccc21)NCc1ccc(F)cc1 (stereo not drawn) | 5.98% (inactive) |
| COCCNC(=O)c1cc2c(=O)n3cccc(C)c3nc2n(Cc2ccncc2)c1=N | 30.2% (inactive) |
| CCCOc1ccc(C(C)=O)cc1CSCCC#N | 11.4% (inactive) |
| Cc1c(NC(=O)C(C)OC(=O)[C@@H](NC(=O)c2ccccc2)C(C)C)c(=O)n(-c2ccccc2)n1C (stereo partly drawn) | 11.4% (inactive) |
| O=C(CCC(=O)Nc1ccccc1)N/N=C/C=C/c1ccccc1 | 7.53% (inactive) |
| O=C(O)CSc1nnc(-c2ccccc2O)n1Cc1ccccc1 | 6.98% (inactive) |
| O=S(=O)(c1ccc2ccccc2c1)N1CCN(C(=S)Nc2ccc(F)cc2)CC1 | 3.26% (inactive) |
| Cc1cc(C)n2cc(CSc3ccc(Br)cc3)nc2n1 | -0.36% (inactive) |
| Cc1ccc(NC(=O)COC(=O)CNC(=O)c2ccc(C)s2)cc1 | 5.25% (inactive) |
| CSc1nnc(-c2cc(-c3ccc(C)cc3)nc3ccccc23)o1 | -2.26% (inactive) |
| O=C(O)CCC(=O)Nc1nc2ccccc2s1 | 1.12% (inactive) |
| CC1CCCCN1C(=O)c1cc(-c2ccc(Cl)c(Cl)c2)on1 (stereo not drawn) | -16.2% (inactive) |
| Cc1c(O)ccc2c3c(c(=O)oc12)CCCC3 | 20.9% (inactive) |
| NC(=O)c1cc2c3ccccc3ccn2c1-c1ccccc1 | 0.96% (inactive) |
| COc1ccc(/C=C/C(=O)NC(=S)Nc2ccc(N3CCN(C(C)=O)CC3)cc2)cc1 | 6.43% (inactive) |
| COc1cc(/C=C/C(=O)O)cc(S(=O)(=O)Nc2ccc(F)cc2)c1OC | 5.47% (inactive) |
| Nc1ccc(-c2ccc(C(=O)O)s2)cn1 | 28.6% (inactive) |
| CC(=O)Nc1nc(C(=O)O)cs1 | -0.08% (inactive) |
| CCN1C(=O)c2ccc(C(=O)NCc3ccccc3)cc2C1=O | 1.2% (inactive) |
| Cc1ccc(C(=O)c2cc3c(cc2[N+](=O)[O-])OCCO3)cc1 | 1.34% (inactive) |
